This passage reports Potency results from PubChem BioAssay AID504333 (National Center for Advancing Translational Sciences (NCATS), 2011).

Molecules are shown by their SMILES. Among all 360,000 compounds or so, about 16,000 (4.4%) were called active. Where a call stands in place of a potency, no number is given. About 9% were inconclusive and are not listed. Calls follow the shape of the dose curve; as a rule, active = well fitted inhibition curve with a large enough effect; inconclusive = small, poorly fitted or top-dose-only effect; inactive = no such curve, though single readings can be large or run the other way. Many of the other results were omitted from the sample, so actives are more common in it than they were.
Potency is read from the fitted curve at half-maximal effect.

Bromodomain adjacent to zinc finger domain protein 2B (Homo sapiens), sequence (Q9UIF8 whole entry, looked up, the tested form may be a part): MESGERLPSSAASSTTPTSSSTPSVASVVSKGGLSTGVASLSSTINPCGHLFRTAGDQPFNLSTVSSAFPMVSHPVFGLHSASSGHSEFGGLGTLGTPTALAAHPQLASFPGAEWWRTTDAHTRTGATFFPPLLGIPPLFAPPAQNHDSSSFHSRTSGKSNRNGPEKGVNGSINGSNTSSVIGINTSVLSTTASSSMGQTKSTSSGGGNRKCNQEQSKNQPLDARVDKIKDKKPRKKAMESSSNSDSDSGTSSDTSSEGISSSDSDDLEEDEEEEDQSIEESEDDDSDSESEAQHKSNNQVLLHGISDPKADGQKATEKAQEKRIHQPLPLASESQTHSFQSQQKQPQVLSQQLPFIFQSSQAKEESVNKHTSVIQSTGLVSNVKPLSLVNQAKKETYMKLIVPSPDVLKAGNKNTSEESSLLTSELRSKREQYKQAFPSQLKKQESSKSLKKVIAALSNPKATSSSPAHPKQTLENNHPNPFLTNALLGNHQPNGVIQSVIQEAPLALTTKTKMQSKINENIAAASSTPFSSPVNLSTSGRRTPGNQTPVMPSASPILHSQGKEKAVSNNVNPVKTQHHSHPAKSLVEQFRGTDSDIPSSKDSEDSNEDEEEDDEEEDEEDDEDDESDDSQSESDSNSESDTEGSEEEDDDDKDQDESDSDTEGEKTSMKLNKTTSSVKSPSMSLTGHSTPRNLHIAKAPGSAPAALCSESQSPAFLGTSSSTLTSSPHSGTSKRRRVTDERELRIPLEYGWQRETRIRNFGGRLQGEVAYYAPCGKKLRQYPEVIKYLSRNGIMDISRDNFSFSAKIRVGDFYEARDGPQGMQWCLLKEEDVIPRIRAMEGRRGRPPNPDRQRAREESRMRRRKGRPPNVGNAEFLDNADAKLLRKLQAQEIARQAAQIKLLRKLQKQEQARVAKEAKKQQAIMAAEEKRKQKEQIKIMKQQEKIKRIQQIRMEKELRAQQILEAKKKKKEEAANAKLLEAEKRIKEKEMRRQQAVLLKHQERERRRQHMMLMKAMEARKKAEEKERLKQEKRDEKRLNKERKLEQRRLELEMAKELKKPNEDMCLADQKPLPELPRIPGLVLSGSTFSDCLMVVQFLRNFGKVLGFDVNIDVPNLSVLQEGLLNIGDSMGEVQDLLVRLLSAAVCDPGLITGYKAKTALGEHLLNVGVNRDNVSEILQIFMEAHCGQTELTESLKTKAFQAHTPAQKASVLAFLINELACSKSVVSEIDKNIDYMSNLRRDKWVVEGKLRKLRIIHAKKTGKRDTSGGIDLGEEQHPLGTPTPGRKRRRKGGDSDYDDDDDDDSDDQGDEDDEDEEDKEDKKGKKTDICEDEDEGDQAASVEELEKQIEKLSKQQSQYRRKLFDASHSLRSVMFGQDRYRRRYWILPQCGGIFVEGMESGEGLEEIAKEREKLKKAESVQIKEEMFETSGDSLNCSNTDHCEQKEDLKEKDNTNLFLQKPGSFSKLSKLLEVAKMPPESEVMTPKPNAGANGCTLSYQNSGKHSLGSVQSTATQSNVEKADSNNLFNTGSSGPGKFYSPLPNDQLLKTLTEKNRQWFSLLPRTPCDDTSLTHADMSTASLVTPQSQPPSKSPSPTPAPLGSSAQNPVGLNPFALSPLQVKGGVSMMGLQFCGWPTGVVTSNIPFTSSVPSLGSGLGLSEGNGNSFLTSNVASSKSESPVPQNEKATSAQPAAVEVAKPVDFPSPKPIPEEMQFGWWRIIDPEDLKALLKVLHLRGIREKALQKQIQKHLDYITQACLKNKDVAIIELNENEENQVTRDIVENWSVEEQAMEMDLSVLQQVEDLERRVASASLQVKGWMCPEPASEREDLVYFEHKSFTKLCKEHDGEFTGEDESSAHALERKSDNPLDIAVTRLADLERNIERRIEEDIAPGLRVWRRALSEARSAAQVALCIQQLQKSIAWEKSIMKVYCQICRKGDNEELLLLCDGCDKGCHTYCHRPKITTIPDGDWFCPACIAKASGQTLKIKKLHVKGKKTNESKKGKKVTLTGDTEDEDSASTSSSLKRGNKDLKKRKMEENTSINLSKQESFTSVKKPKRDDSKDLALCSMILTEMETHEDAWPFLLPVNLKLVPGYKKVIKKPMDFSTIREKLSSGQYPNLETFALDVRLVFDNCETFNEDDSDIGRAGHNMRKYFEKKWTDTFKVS

The target in the assay is Bromodomain adjacent to zinc finger domain protein 2B (Homo sapiens) (UniProt Q9UIF8). Kind of assay: qHTS Assay for Inhibitors of BAZ2B. Also: nearly all actives have a fitted effect of over 60% in size. Conditions: AlphaScreen BAZ2B-H3K14Ac peptide displacement; series mostly up to 114 µM. Summed up:
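AlphaScreen displacement of biotin-H3(5-23)K14Ac peptide (50 nM final) from BAZ2B (50 nM final) in PBS pH 7.4, 0.01% Tween-20; complex preformed 30 min RT, then compounds (top 110 uM) 30 min RT, beads 20 min dark.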
For orientation: qHTS replaces the single test concentration by a dilution series.
With `CCOc1ccc(CNC(=O)C2CCN(c3nnc(-n4cccc4CNc4ccc(C)cc4)s3)CC2)cc1OC`, the Potency result was “inactive”. In the case of `CCN(CC)c1nn2c(=O)c(C(=O)NCCc3ccccc3)cnc2s1`, the Potency result is “inactive”. Next, `COc1ccccc1C(=O)N1CCN=C1SCc1cccnc1`: “inactive”; `COc1ccc(CNC(=O)C(C)n2nc(C)c3c(C)n(-c4ccccc4)nc3c2=O)c(OC)c1` (stereo unspecified): “inactive”; `CCOC(=O)c1c(-c2ccccc2)oc2ccc(OCC(N)=O)cc12`: “inactive”. As to `CCc1ccc(NC(=O)N2CCN(C(=O)c3nsc4ccccc34)CC2)cc1`, the Potency result is “inactive”. With `CCc1nc(SCC(=O)NNC(=O)c2ccc(C)cc2)c2ccccc2n1`, the Potency result was “inactive”.

Consider `COC(=O)c1ccc(Cn2c(SCC(=O)N(C)c3ccccc3)nc3ccccc32)cc1`, for which the Potency result was “inactive”.

As for `O=c1c2c3c(sc2n(CCN2CCCC2)c(=O)n1Cc1ccccc1)CCCCC3`, the Potency is 89.1 µM (active).

Take `COc1ccccc1N1CCN(CC(=O)NC(=O)NCc2ccco2)CC1`: the Potency entry is “inactive”. Next, `CCc1ccc(-n2nc(C)c3c(C)cc(=O)n(CC(=O)Nc4ccc(F)cc4C)c32)cc1`: “inactive”; `CCOC(=O)c1ccc(NC(=O)C2CCN(S(=O)(=O)c3ccc4c(c3)CCCC(=O)N4)CC2)cc1`: “inactive”. On to `CCC(=O)Nc1cccc(-c2nc3cc(C)ccc3o2)c1`, for which the Potency entry was “inactive”. With `COC(=O)C(=Nc1ccccc1)/C(C(=O)C(=O)N(C)c1ccccc1)=C(\O)c1ccc(Cl)cc1`, the Potency was 50.1 µM (active). Regarding `C=CCN(CC=C)CCOc1ccccc1[N+](=O)[O-]`, the Potency was 39.8 µM (active). Turning to `O=C(NCCCn1ccnc1)c1cc2c(s1)CCCC2`, the Potency was 56.2 µM (active).

With `O=C1N/C(=C/c2cccs2)C(=O)N1Cc1ccc(F)cc1`, the Potency entry was “inactive”. For `O=C(Nc1ccc(F)cc1F)c1cnn(-c2ccc(F)cc2)c1-n1cccc1`, the Potency result was “inactive”.

Regarding `CCOc1ccc(NC(=O)c2ncoc2-c2ccco2)cc1`, the Potency entry was “inactive”. As for `COc1ccccc1-c1noc(-c2ccc(NCc3ccccc3)c([N+](=O)[O-])c2)n1`, the Potency result was “inactive”. As to `Cc1ccc(Nc2nc(-c3ccc(O)cc3O)cs2)nc1`, the Potency was 50.1 µM (active). In the case of `CCOC(=O)N1CCN(C(=O)C(C)NC(=O)c2ccco2)CC1` (stereo unspecified), the Potency entry was “inactive”.

As to `CCOC(=O)C1CCCN(C(=O)c2ccc(-n3ccc4ccccc43)s2)C1` (stereo unspecified), the Potency entry was “inactive”. With `COc1ccc(CCNC(=O)c2ccc(CSCc3ccc(C)cc3)o2)cc1OC`, the Potency entry is “inactive”.

For `O=C1CCCC(O)=C1N=Nc1ccc(S(=O)(=O)N2CCOCC2)cc1`, the Potency was 79.4 µM (active). For `CC(C)Cn1c(=O)c2ccccc2n2c(CCC(=O)N3CCN(c4cccc(Cl)c4)CC3)nnc12`, the Potency entry was “inactive”. On to `NC(=O)CSc1nc2c(oc3ccccc32)c(=O)n1Cc1ccccc1`, for which the Potency result was “inactive”. The result for `O=C(C1CCCN(S(=O)(=O)c2cccc3nonc23)C1)N1CCN(c2ccccc2F)CC1` (stereo unspecified) reads “inactive”. Turning to `COc1cccc(C2C(C(=O)Nc3ccc(C)cc3C)=C(C)Nc3c(C(=O)Nc4ccccc4)cnn32)c1` (stereo unspecified), the Potency entry is “inactive”. On to `Cc1cccc(C(CC(=O)NCC2(c3ccccc3)CCCC2)c2ccccc2)c1O` (stereo unspecified), for which the Potency result is “inactive”. Take `COc1ccc(-c2nnc3n2CCCCC3)cc1`: the Potency result is “inactive”. In the case of `COc1ccccc1CN1CCCC(N2CCN(c3ccc(F)cc3)CC2)C1` (stereo unspecified), the Potency entry is “inactive”. `Cc1cccc(Cn2c(CN3CCC(C(=O)NCc4ccccc4Cl)CC3)cc3ccccc32)c1`: the Potency result was “inactive”. Regarding `CN1C(=O)/C(=C/c2ccco2)SC1=Nc1cccc(C(=O)O)c1`, the Potency is 50.1 µM (active). The result for `COC(=O)c1sccc1S(=O)(=O)N(CC(=O)Nc1ccc(C)c(F)c1)c1ccc(C)c(C)c1` reads “inactive”. Consider `c1ccc2sc(NN=C3CCCC3)nc2c1`, for which the Potency result is “inactive”.

Take `COc1ccc(-c2nc3ccccc3c(=O)n2CCc2ccc(O)cc2)cc1`: the Potency entry was “inactive”. With `O=C1CN(C(=O)Nc2ccccc2C(F)(F)F)C(c2ccccc2)c2c(sc3c2CCCC3)N1` (stereo unspecified), the Potency result is “inactive”.

`COc1ccc(CNC(=O)CCc2c(C)nn(-c3ccc(N4CCCC4)nn3)c2C)cc1`: the Potency is 79.4 µM (active). For `CCOC(=O)c1c(C)[nH]c(C)c1S(=O)(=O)N(C)CC(=O)N1CCN(c2ccccc2)CC1`, the Potency entry was “inactive”.

Turning to `Cc1ccc(NC(=O)CC2S/C(=N/N=C3\CCCc4ccccc43)NC2=O)cc1` (stereo unspecified), the Potency result was “inactive”. For `Cc1ccc(-n2c(SCC(=O)c3ccccc3)nc3c([nH]c4ccccc43)c2=O)cc1`, the Potency entry was “inactive”. With `Oc1ccc(N=Nc2nccs2)c(O)c1`, the Potency is 25.1 µM (active). Next, `O=C(CN1CCN(c2ccc(F)cc2)CC1)Nc1ccccc1`: “inactive”; `CC1CCN(S(=O)(=O)c2nnc(NC(=O)COc3ccccc3F)s2)CC1`: “inactive”. As for `O=S(=O)(c1ccccc1)c1nc(-c2ccccc2F)oc1NCc1cccnc1`, the Potency result is “inactive”.

Take `C=CCc1cc(C)ccc1OCCCn1ccnc1`: the Potency was 31.6 µM (active). The result for `O=C(NCCCn1ccnc1)c1cc(Br)c(Br)s1` reads “inactive”; that for `CCc1nnc(NC(=O)Cc2cccs2)s1`, “inactive”; that for `CCOc1ccccc1N(CC)C(=O)Nc1cn(C)c(=O)c2ccccc12`, “inactive”.

Take `Cc1ccc(SCC(=O)Nc2ccc3oc(-c4ccccc4C)nc3c2)cc1`: the Potency entry was “inactive”. With `Cc1ccc2onc(CC(=O)N3CCN(c4ccc(Cl)cc4)CC3)c2c1`, the Potency entry is “inactive”. For the molecule `CN1CCN(CC(=O)Nc2cccc([N+](=O)[O-])c2)CC1`, the Potency result is “inactive”.

Take `CN(NS(=O)(=O)c1cccs1)c1ncc(C(F)(F)F)cc1Cl`: the Potency is 56.2 µM (active). For `CC(=O)N1CCc2cc(Br)cc(S(=O)(=O)CCC(=O)NCCc3ccc(Cl)cc3)c21`, the Potency entry was “inactive”. `Cc1cc(C)cc(NS(=O)(=O)c2ccc(-c3cc(C)no3)s2)c1`: the Potency result is “inactive”. Consider `O=C(CNC(=O)c1cccnc1)N/N=C/c1cccnc1`, for which the Potency result was “inactive”. The result for `CCOc1ccc(N(CC)S(=O)(=O)N2CCCC(C(=O)NCc3ccc(Cl)cc3)C2)cc1` (stereo unspecified) reads “inactive”; that for `C/C(CC(=O)Nc1ccc(N(C)C)cc1)=N\NC(=O)c1ccccc1F`, “inactive”.

On to `O=C(/C=C/c1ccccc1)Nc1cc(-c2nc3cc(Cl)ccc3o2)ccc1Cl`, for which the Potency result is “inactive”. For `O=C(N/N=C/c1c[nH]c2ccccc12)c1ccccc1O`, the Potency result was “inactive”. For `CC(C)C(c1nnnn1Cc1ccccc1)N1CCC(C(N)=O)CC1` (stereo unspecified), the Potency result is “inactive”. With `COc1ccc(Cl)cc1NC(=O)CN(C)C(=O)c1cc2ccccc2cc1OC`, the Potency entry was “inactive”. Turning to `COc1ccc(-c2cn3ccc(C)cc3n2)cc1`, the Potency entry is “inactive”. The result for `Cn1c(COc2ccc(Cl)cc2)nc2ccccc2c1=O` reads 50.1 µM (active). Regarding `Cc1ccc(Oc2c(C(F)(F)F)oc3c(CN4CCCCC4)c(O)ccc3c2=O)cc1`, the Potency result was “inactive”. The result for `O=C(O)c1ccc(-n2cccc2)cc1O` reads 56.2 µM (active); that for `CCCn1c2ccccc2c2cnn(CC(=O)NCC3CCN(Cc4ccc(C)cc4)CC3)c(=O)c21`, “inactive”; that for `COC(=O)c1ccc(NC(=S)NN2CCOCC2)cc1`, “inactive”. In the case of `COc1cccc(-c2n[nH]c3c2C(c2cccc(O)c2)N(C)C3=O)c1` (stereo unspecified), the Potency entry was “inactive”. For `CCc1ccccc1NC(=O)Cn1c(=O)n(CC2CCC(C(=O)NCCc3ccccc3)CC2)c(=O)c2ccccc21` (stereo unspecified), the Potency result is “inactive”. Take `CCc1ccc(NC(=O)CSc2nc3c([nH]c4ccccc43)c(=O)n2-c2cccc(OC)c2)cc1`: the Potency result was “inactive”. Consider `COC(=O)CN1C(=O)CSc2ccc(S(=O)(=O)Nc3cc(C)ccc3C)cc21`, for which the Potency entry was “inactive”. In the case of `CCNCCC(=O)N1c2ccccc2Sc2ccc(NC(=O)OCC)cc21`, the Potency entry is “inactive”.

Turning to `CCCn1c(=N)n(CC(O)COc2ccccc2OC)c2ccccc21` (stereo unspecified), the Potency result is “inactive”. As to `COc1ccccc1-c1nnc(C2CCN(C(=O)c3ccc(Cl)cc3)CC2)o1`, the Potency result was “inactive”. On to `Cc1ccn2c(=O)nc(SCC(=O)NCc3ccc4c(c3)OCO4)nc2c1`, for which the Potency was 56.2 µM (active). For `COc1ccc(NC(=O)C2CCN(c3ccc(Sc4ccc(C)cc4)nn3)CC2)c(OC)c1`, the Potency entry was “inactive”. The result for `COc1cccc(OC)c1OCCN1CCN(C(=O)c2ccco2)CC1` reads “inactive”; that for `Cc1ccc(-c2ccnc3[nH]n(-c4ccccc4)c(=O)c23)cc1`, “inactive”. Next, `CCCNC(=O)c1ccc(Cn2c(SCC(N)=O)nc3ccccc3c2=O)cc1`: “inactive”; `Oc1ccccc1CN1CCN(C(c2ccccc2)c2ccccc2)CC1`: 50.1 µM (active). Turning to `CCCCNC(=O)c1ccc2c(c1)NC(=O)C(C(C)C)N2` (stereo unspecified), the Potency result was “inactive”. Next, `C=CCCC(=O)Nc1nc(C)c(-c2csc(Nc3ccc(Cl)cc3)n2)s1`: 44.7 µM (active); `NC(=O)CSc1c[nH]c2ccccc12`: “inactive”. For the molecule `CCc1nnc(NS(=O)(=O)c2ccc(NS(=O)(=O)c3ccccc3)cc2)s1`, the Potency result was “inactive”. As to `COc1ccc(OCc2n[nH]c(=S)n2N)cc1`, the Potency is 56.2 µM (active). `CCOc1ccc(S(=O)(=O)c2cn(Cc3ccc(OC)cc3)c3ccc(F)cc3c2=O)cc1`: the Potency result was “inactive”. Next, `COc1cccc(N2CC(C(=O)Nc3c(C)cccc3C)CC2=O)c1` (stereo unspecified): “inactive”; `Cc1nnc(NC(=O)CSc2nccn2-c2cccc(C)c2C)s1`: “inactive”. With `CN(C)c1ccc(Nc2c3c4c(cccc4n(C)c2=O)C(=O)c2ccccc2-3)cc1`, the Potency is 1.58 µM (active). For the molecule `COCCCn1c(SCC(=O)NC2CCCC2)nnc1-c1ccccc1`, the Potency result was “inactive”.

On to `Cc1nc(N2CCOCC2)c2c(C(=O)NCc3cccc(Cl)c3)c(C)oc2n1`, for which the Potency entry was “inactive”.

As for `CC1CCC2CCCCC2N1C(=O)c1cc([N+](=O)[O-])cc([N+](=O)[O-])c1` (stereo unspecified), the Potency was 50.1 µM (active).

For the molecule `COc1ccc(N2C(=O)CSC23C(=O)N(Cc2cccc(F)c2)c2ccccc23)cc1Cl` (stereo unspecified), the Potency result is “inactive”. With `Cc1cc2ccccc2n1CCNC(=O)c1ccc(F)cc1`, the Potency entry was “inactive”.
